Assay results taken from PubChem BioAssay AID1159580 (chemical genetic matrix, 2015).
Values joined by “and” are separate entries in the source; they are usually repeats but may differ in a detail not shown here. Equal values may be shown once. In all, about 5,500 compounds went through this assay and about 2,000 (36%) were called active. About 18% were inconclusive and are not listed. Cut-off read from the data, not from the text of the source: active = normalized growth mostly below about 0.91 (no sharp cut-off); inconclusive = no clear call, values can overlap the other calls; inactive = mostly above about 0.92. This is one part of the list.

Assay: chemical genetic growth profiling, strain panel (AID 1159580);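 note: tested at 20 µM; growth read once vehicle control cultures reached saturation at 30 °C; 1 = growth at the plate median or of vehicle wells; lower values mean less growth of the strain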
Conditions: S. cerevisiae deletion strains, growth OD

Measured: normalized growth

CO[C@@H]1[C@@H](O[C@@H]2O[C@H](C)[C@@H](O[C@H]3C[C@@](C)(O)[C@H](O)[C@H](C)O3)[C@H](N(C)C)[C@H]2O)[C@@H](CC=O)C[C@@H](C)[C@@H](O[C@H]2CC[C@H](N(C)C)[C@@H](C)O2)/C=C/C=C/C[C@H](C)OC(=O)C[C@H]1O
inactive: locus YAL021C, strain ccr4, stronger effect = lower value 1.02 | locus YAL026C, strain drs2, stronger effect = lower value 1.01 | locus YAL030W, strain snc1, stronger effect = lower value 0.997 | locus YBL061C, strain skt5, stronger effect = lower value 1.02 | locus YBR009C, strain hhf1, stronger effect = lower value 1.01 | locus YBR021W, strain FUR4, stronger effect = lower value 1.03 | locus YBR023C, strain chs3, stronger effect = lower value 1.01 | locus YBR171W, strain sec66, stronger effect = lower value 1.02 | locus YBR229C, strain ROT2, stronger effect = lower value 1.02 | locus YBR231C, strain swc5, stronger effect = lower value 1.02 | locus YBR279W, strain paf1, stronger effect = lower value 1.03 | locus YCL011C, strain gbp2, stronger effect = lower value 1.01 | locus YCL016C, strain dcc1, stronger effect = lower value 1.01 | locus YCL029C, strain bik1, stronger effect = lower value 1 | locus YCL061C, strain MRC1, stronger effect = lower value 1.01 | locus YCL069W, strain vba3, stronger effect = lower value 1.01 | locus YCR088W, strain abp1, stronger effect = lower value 1.02 | locus YDL005C, strain med2, stronger effect = lower value 1.01 | locus YDL035C, strain GPR1, stronger effect = lower value 1 | locus YDL040C, strain nat1, stronger effect = lower value 1.02 | locus YDL074C, strain BRE1, stronger effect = lower value 1.04 | locus YDL101C, strain DUN1, stronger effect = lower value 1.01 | locus YDL185W, strain tfp1, stronger effect = lower value 0.976 | locus YDL192W, strain arf1, stronger effect = lower value 0.998 | locus YDR001C, strain nth1, stronger effect = lower value 1.01 | locus YDR069C, strain doa4, stronger effect = lower value 1 | locus YDR101C, strain arx1, stronger effect = lower value 1.02 | locus YDR137W, strain rgp1, stronger effect = lower value 1.02 | locus YDR150W, strain NUM1, stronger effect = lower value 1.02 | locus YDR159W, strain sac3, stronger effect = lower value 1.01 | locus YDR162C, strain NBP2, stronger effect = lower value 1.01 | locus YDR195W, strain ref2 1 | locus YDR297W, strain sur2, stronger effect = lower value 1.01 | locus YDR318W, strain mcm21, stronger effect = lower value 0.996 | locus YDR334W, strain swr1, stronger effect = lower value 1.03 | locus YDR335W, strain msn5, stronger effect = lower value 1.01 | locus YDR388W, stronger effect = lower value 1 | locus YDR392W, strain spt3, stronger effect = lower value 1.02 | locus YDR502C, strain sam2, stronger effect = lower value 0.989 | locus YEL003W, strain gim4, stronger effect = lower value 1.01 | locus YEL037C, strain rad23, stronger effect = lower value 1.01 | locus YEL061C, strain CIN8 (second series), stronger effect = lower value 1.01 | locus YEL061C, strain CIN8, stronger effect = lower value 1.01 | locus YER015W, strain faa2, stronger effect = lower value 1 | locus YER016W, strain bim1, stronger effect = lower value 1.01 | locus YER110C, stronger effect = lower value 0.967 | locus YER111C, strain swi4, stronger effect = lower value 1.01 | locus YER155C, strain BEM2 (second series), stronger effect = lower value 1.02 | locus YER155C, strain BEM2, stronger effect = lower value 1.01 | locus YER167W, strain BCK2, stronger effect = lower value 1.02 | locus YFR010W, strain ubp6, stronger effect = lower value 1.02 | locus YGL078C, strain dbp3, stronger effect = lower value 0.982 | locus YGL086W, strain mad1, stronger effect = lower value 0.994 | locus YGL167C, strain pmr1, stronger effect = lower value 1.01 | locus YGL173C, strain kem1, stronger effect = lower value 1.01 | locus YGL227W, strain vid30, stronger effect = lower value 1.02 | locus YGL240W, strain doc1, stronger effect = lower value 0.999 | locus YGL248W, strain PDE1, stronger effect = lower value 1.02 | locus YGL253W, strain hxk2, stronger effect = lower value 1.01 | locus YGR078C, strain PAC10, stronger effect = lower value 1.01 | locus YGR135W, strain pre9, stronger effect = lower value 0.955 | locus YGR229C, strain SMI1, stronger effect = lower value 1.03 | locus YGR252W, strain gcn5, stronger effect = lower value 0.95 | locus YHR013C, strain ard1, stronger effect = lower value 1.03 | locus YHR027C, strain rpn1, stronger effect = lower value 1.01 | locus YHR030C, strain SLT2, stronger effect = lower value 1.02 and 0.972 | locus YHR079C, strain IRE1 (second series), stronger effect = lower value 1 | locus YHR079C, strain IRE1, stronger effect = lower value 0.961 | locus YHR094C, strain hxt1, stronger effect = lower value 1 | locus YHR129C, strain ARP1, stronger effect = lower value 1.02 | locus YHR142W, strain chs7, stronger effect = lower value 1 | locus YHR200W, strain rpn10, stronger effect = lower value 0.984 | locus YIL066C, strain RNR3, stronger effect = lower value 1.03 | locus YIL073C, strain SPO22, stronger effect = lower value 0.928 | locus YIL125W, strain kgd1, stronger effect = lower value 0.997 | locus YIR030C, strain dcg1, stronger effect = lower value 1 | locus YJL092W, strain hpr5, stronger effect = lower value 1.01 | locus YJL095W, strain BCK1 (second series), stronger effect = lower value 1.01 | locus YJL095W, strain BCK1, stronger effect = lower value 1.01 and 0.969 | locus YJL115W, strain asf1, stronger effect = lower value 1.02 | locus YJL129C, strain trk1, stronger effect = lower value 1 | locus YJL134W, strain LCB3, stronger effect = lower value 1.01 | locus YJL154C, strain vps35, stronger effect = lower value 1.02 | locus YJL164C, strain tpk1, stronger effect = lower value 1 | locus YJL166W, strain qcr8, stronger effect = lower value 1.02 | locus YJL168C, strain set2, stronger effect = lower value 0.979 | locus YJL187C, strain SWE1 (second series), stronger effect = lower value 1.02 | locus YJL187C, strain SWE1, stronger effect = lower value 1.01 | locus YJR043C, strain POL32, stronger effect = lower value 1 | locus YJR066W, strain TOR1, stronger effect = lower value 0.922 | locus YJR075W, strain HOC1, stronger effect = lower value 0.991 | locus YKL009W, strain mrt4, stronger effect = lower value 0.969 | locus YKL068W, stronger effect = lower value 1.02 | locus YKL085W, strain MDH1 (second series), stronger effect = lower value 1.01 | locus YKL085W, strain MDH1, stronger effect = lower value 1.01 | locus YKL160W, strain elf1, stronger effect = lower value 1.02 | locus YKR001C, strain vps1, stronger effect = lower value 0.982 | locus YKR026C, strain gcn3, stronger effect = lower value 1.02 | locus YKR091W, strain srl3, stronger effect = lower value 1.01 | locus YLL001W, strain dnm1, stronger effect = lower value 1.01 | locus YLL026W, stronger effect = lower value 1.01 | locus YLL041C, strain sdh2, stronger effect = lower value 1.01 | locus YLR027C, strain aat2, stronger effect = lower value 1.01 | locus YLR039C, strain RIC1, stronger effect = lower value 0.943 | locus YLR058C, strain SHM2, stronger effect = lower value 1.02 | locus YLR102C, strain apc9, stronger effect = lower value 0.997 | locus YLR113W, strain HOG1, stronger effect = lower value 0.965 | locus YLR221C, strain rsa3, stronger effect = lower value 1 | locus YLR258W, strain gsy2, stronger effect = lower value 1.01 | locus YLR262C, strain YPT6 (second series), stronger effect = lower value 1.02 | locus YLR262C, strain YPT6, stronger effect = lower value 0.989 | locus YLR268W, strain sec22, stronger effect = lower value 0.996 | locus YLR320W, strain mms22, stronger effect = lower value 1.02 | locus YLR330W, strain CHS5, stronger effect = lower value 1.01 | locus YLR342W, strain FKS1 (second series), stronger effect = lower value 0.999 | locus YLR342W, strain FKS1, stronger effect = lower value 1.02 | locus YLR357W, strain rsc2, stronger effect = lower value 1.02 | locus YLR370C, strain arc18, stronger effect = lower value 1.01 | locus YLR371W, strain rom2, stronger effect = lower value 1 | locus YLR384C, strain iki3, stronger effect = lower value 1.03 | locus YLR418C, strain cdc73, stronger effect = lower value 0.967 | locus YML016C, strain PPZ1, stronger effect = lower value 1.01 | locus YML032C, strain rad52, stronger effect = lower value 0.955 | locus YML120C, strain ndi1, stronger effect = lower value 1.01 | locus YML124C, strain tub3, stronger effect = lower value 1 | locus YMR058W, strain fet3, stronger effect = lower value 1.02 | locus YMR078C, strain ctf18, stronger effect = lower value 0.993 | locus YMR125W, strain sto1, stronger effect = lower value 1.01 | locus YMR129W, stronger effect = lower value 1.02 | locus YMR205C, strain PFK2, stronger effect = lower value 1.03 | locus YMR223W, strain ubp8, stronger effect = lower value 0.975 | locus YMR231W, strain pep5, stronger effect = lower value 1 | locus YMR263W, strain SAP30, stronger effect = lower value 1.01 | locus YMR307W, strain GAS1, stronger effect = lower value 0.959 | locus YNL067W, strain RPL9B, stronger effect = lower value 1.01 | locus YNL071W, strain lat1, stronger effect = lower value 1 | locus YNL153C, strain GIM3, stronger effect = lower value 1.01 | locus YNL183C, strain NPR1, stronger effect = lower value 0.921 | locus YNL209W, strain ssb2, stronger effect = lower value 1.02 | locus YNL233W, strain BNI4, stronger effect = lower value 1 | locus YNL248C, strain rpa49, stronger effect = lower value 1.01 | locus YNL250W, strain rad50, stronger effect = lower value 0.989 | locus YNL271C, strain bni1, stronger effect = lower value 1 | locus YNL298W, strain CLA4, stronger effect = lower value 0.997 | locus YNL307C, strain MCK1, stronger effect = lower value 0.993 | locus YNL322C, strain KRE1 (second series), stronger effect = lower value 1.01 | locus YNL322C, strain KRE1, stronger effect = lower value 1.02 | locus YNR049C, strain mso1, stronger effect = lower value 1.02 | locus YNR052C, strain pop2, stronger effect = lower value 0.996 | locus YOL012C, strain htz1 0.441 | locus YOL147C, strain pex11, stronger effect = lower value 0.991 | locus YOR001W, strain rrp6, stronger effect = lower value 0.998 | locus YOR061W, strain CKA2, stronger effect = lower value 1.01 | locus YOR069W, strain VPS5, stronger effect = lower value 1.01 | locus YOR070C, strain gyp1, stronger effect = lower value 1.01 | locus YOR080W, strain dia2, stronger effect = lower value 1.01 | locus YOR083W, strain WHI5, stronger effect = lower value 1.02 | locus YOR106W, strain vam3, stronger effect = lower value 1.03 | locus YOR136W, strain idh2, stronger effect = lower value 1 | locus YOR144C, strain elg1, stronger effect = lower value 0.992 | locus YOR184W, strain ser1, stronger effect = lower value 0.967 | locus YOR231W, strain MKK1, stronger effect = lower value 0.973 | locus YOR265W, strain rbl2, stronger effect = lower value 1.01 | locus YOR270C, strain vph1, stronger effect = lower value 0.997 | locus YOR290C, strain snf2, stronger effect = lower value 1 | locus YOR316C, strain cot1, stronger effect = lower value 1.01 | locus YPL051W, strain arl3, stronger effect = lower value 1.01 | locus YPL055C, strain LGE1, stronger effect = lower value 1.03 | locus YPL078C, strain atp4, stronger effect = lower value 1.01 | locus YPL106C, strain sse1, stronger effect = lower value 1.04 | locus YPL240C, strain hsp82, stronger effect = lower value 1.01 | locus YPL256C, strain CLN2, stronger effect = lower value 1 | locus YPR119W, strain clb2, stronger effect = lower value 0.994 | locus YPR141C, strain kar3, stronger effect = lower value 1.02 | locus YPR163C, strain tif3, stronger effect = lower value 1.01 | locus YPR167C, strain met16, stronger effect = lower value 1 | strain wtn01, stronger effect = lower value 0.989
